RAD54 inh: RAD54 (human) branch migration inhibition; Q92698; RAD54 Holliday junction branch migration, FAM/BHQ fluorescence; inhibition, % at 10.4 µM; hit rate 0.14% among 360,000; AID 602329;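 active = mean normalized replicate activity at least 40 and at least half of replicates scoring 40 or more; inconclusive = only one of the two criteria met; inactive = mean below 40 and under half of replicates reaching 40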;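 note: 0% = median of neutral control wells and 100% = median of positive control wells; inhibitors cause a drop in the FAM fluorescence signal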
CASP6 VEID inh: caspase-6 (human) enzyme inhibition | purified caspase-6, Z-VEID-R110 cleavage fluorescence | hit rate 0.53% among 350,000 | P55212 | inhibition, % at 12.5 µM;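 active = mean inhibition across replicates at least about 35%, with every replicate also reaching that limit, limit read from the data; inconclusive = only one of the two criteria met; inactive = neither criterion met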;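 note: 0% = median of neutral control wells and 100% = no fluorescence left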
Target sequence (P55212 24-179 limits assumed): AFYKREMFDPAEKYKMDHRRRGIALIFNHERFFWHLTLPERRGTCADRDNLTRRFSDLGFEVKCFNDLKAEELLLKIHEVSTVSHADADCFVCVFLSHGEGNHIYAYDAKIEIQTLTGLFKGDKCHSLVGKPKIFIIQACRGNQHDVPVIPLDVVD
Target sequence (P55212 194-293 limits assumed): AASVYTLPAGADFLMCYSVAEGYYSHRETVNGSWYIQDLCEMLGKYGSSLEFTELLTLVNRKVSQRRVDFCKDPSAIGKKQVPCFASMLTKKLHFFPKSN
MLL AF4-AF9 inh: inhibitors of human MLL-AF4/AF9 interaction; AlphaScreen, biotin-AF4 peptide binding to FLAG-AF9; inhibition, % at 10 µM; P42568; hit rate 0.47% among 350,000; AID 651704;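 active = every replicate reaching a set inhibition limit, whatever the replicate mean, cut at about 25% in these data; inconclusive = mean inhibition reaches that limit but some replicates miss it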;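 note: 0% = plate neutral control median and 100% = total signal loss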
N-glyco inh: N-linked glycosylation inhibition; D54 ERlucT glycosylation luciferase reporter, 24 h; percent of 100 nM tunicamycin response; reporter increase, % at 12.5 µM; hit rate 0.23% among 360,000;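 active = mean luciferase reporter signal, scaled so untreated is 0 and the glycosylation-blocking control 100, at or above a set limit in every replicate; inconclusive = mean reaches the limit but not every replicate does; inactive = mean below the limit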;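 note: luciferase carries N-glycosylation sites so blocking glycosylation raises the light; 0% = median of neutral control wells and 100% = median of 100 nM tunicamycin wells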
RAD52 inh: RAD52 (human) annealing inhibition | P43351 | recombinant RAD52 DNA annealing, FRET fluorescence | inhibition, % at 18.7 µM | hit rate 0.46% among 360,000 | AID 651710;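 active = every replicate showing at least 50% inhibition; inconclusive = mean inhibition at least 50% but not in every replicate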
Target sequence (P43351 whole entry, looked up): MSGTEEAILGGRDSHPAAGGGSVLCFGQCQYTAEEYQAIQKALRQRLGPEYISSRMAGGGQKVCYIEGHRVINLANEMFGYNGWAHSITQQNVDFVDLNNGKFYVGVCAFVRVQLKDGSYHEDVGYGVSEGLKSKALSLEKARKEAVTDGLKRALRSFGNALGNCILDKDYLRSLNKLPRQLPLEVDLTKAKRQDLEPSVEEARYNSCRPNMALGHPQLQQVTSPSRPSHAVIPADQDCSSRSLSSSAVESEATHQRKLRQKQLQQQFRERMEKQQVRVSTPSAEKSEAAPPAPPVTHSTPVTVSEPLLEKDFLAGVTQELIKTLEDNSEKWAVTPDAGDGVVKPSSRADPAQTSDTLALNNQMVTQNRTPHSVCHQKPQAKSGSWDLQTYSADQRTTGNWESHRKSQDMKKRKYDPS
* marks the source's active call; other numbers are inactive results; ? = inconclusive; nt = no result given. The list is not random: actives were taken first. Their share in the collection is about 1.2%.

SMILES | RAD54 inh | CASP6 VEID inh | MLL AF4-AF9 inh | N-glyco inh | RAD52 inh
CC1=NN(c2ccc(C(=O)O)c(N)c2)C(=O)C1 | nt | 26.1 | -22.0 | 1.2 | -9.6
COc1cc(CN2C[C@@H]3N[C@H](C2)C3c2ccc(-c3ccncc3)cc2)cc(OC)c1 (some centres undefined) | nt | -6.1 | 3.6 | nt | 11.3
CO[C@@H]1CN(C)C(=O)c2ccc(NC(=O)c3ccccc3)cc2OC[C@@H](C)N(C(=O)C2CC2)C[C@H]1C | nt | 4.9 | -25.4 | nt | 15.3
COc1ccc2c3c(n(C)c2c1)[C@H](CO)N(C(=O)C1CC1)CC31CCN(Cc2cccc(F)c2)CC1 | nt | 2.9 | 26.2* | nt | 25.7
CN(C(=O)c1cccc(NC(=O)Cc2ccc(NC(=O)C3CCN(C(=O)c4ccccc4)CC3)cc2)c1)C1CCC1 | 0.4 | 0.2 | 7.7 | -2.1 | -7.9
C[C@@H]1CCCCO[C@@H](CN(C)C(=O)c2ccncc2)[C@@H](C)CN([C@H](C)CO)C(=O)c2cc(NC(=O)c3ccccc3)ccc2O1 | -4.4 | -0.2 | -6.1 | nt | 2.5
C[C@@H]1CN([C@H](C)CO)C(=O)c2cc(NS(=O)(=O)c3ccccc3)ccc2O[C@@H](C)CCCCO[C@H]1CN(C)C(=O)c1ccccc1 | nt | 1.0 | -3.2 | nt | -2.4
CSc1ccc(/C=C(\C(=O)O)c2ccc(S(=O)(=O)N3CCCCC3)s2)cc1 | nt | 43.6* | -18.9 | 3.3 | -9.9
COc1ccccc1NS(=O)(=O)c1cc(C(=O)NC2CCN(Cc3ccccc3)CC2)ccc1C | nt | 55.2* | 7.9 | nt | -33.8
COCCNC(=O)C[C@@H]1CC[C@@H]2[C@@H](COc3ccc(NC(=O)C4CCOCC4)cc3C(=O)N2C)O1 | -4.9 | -1.0 | -2.9 | nt | 0.5
O=C1c2ccccc2C(=O)c2c1cccc2N(CCO)CCO | 12.5 | 2.5 | 28.0* | 7.7 | -52.3
Cc1ccc2nc(Nc3nc(-c4ccccc4)cc(=O)[nH]3)nc(C)c2c1 | 3.4 | nt | nt | 3.3 | nt
CCCOc1ccc(/C=N/Nc2cc(N3CCOCC3)ncn2)c(O)c1 | -3.8 | 2.1 | ? | -9.8 | -5.2
C[C@H](NC(=O)[C@@H]1N[C@@H]2c3ccc(-c4ccc(C(=O)N(C)C)cc4)c(=O)n3C[C@@H]2[C@H]1CO)c1ccccc1 | 2.2 | -0.5 | 0.9 | nt | -2.9
O=C1C2CCCCN2C(=O)N1CCCN1CCN(c2ccc(F)cc2)CC1 (centres undefined) | -27.8 | -4.4 | -1.2 | 1.5 | -1.7
O=C(C[C@H]1C=C[C@H](NC(=O)Nc2ccc(F)cc2)[C@H](CO)O1)NCc1cccc(F)c1 | 0.2 | -1.4 | -2.1 | nt | 1.1
O=C(C[C@@H]1C[C@@H]2c3cc(NS(=O)(=O)c4ccc(F)cc4)ccc3O[C@@H]2[C@H](CO)O1)NCC(F)(F)F | 3.0 | -1.3 | -1.0 | nt | -12.6
CCCCOCCCNC(=O)C[C@@H]1C[C@@]2(C(=O)OCC)CCC=C2N(Cc2ccco2)C1=O | nt | 49.5* | -0.6 | nt | -39.4
CCOc1cc(N2CCOCC2)c(OCC)cc1NS(=O)(=O)c1cc(NC(C)=O)ccc1OC | 2.4 | 36.7* | 3.6 | 2.7 | -17.9
CCOc1ccccc1Nc1cc(C)c2cccc(C)c2n1 | 13.7 | 1.7 | -1.5 | 0.5 | -10.3
Cc1cc(C(=O)N/N=C/c2c(CO)cnc(C)c2O)c2ccccc2n1 | -2.2 | -10.8 | 1.3 | 1.0 | -16.1
NS(=O)(=O)c1ccc(N/N=C/c2ccc(O)cc2O)c([N+](=O)[O-])c1 | 3.9 | 1.1 | -13.0 | 0.3 | -15.9
CCCC(=O)Nc1ccc2c(c1)OC[C@@H](C)N(Cc1cncnc1)C[C@@H](C)[C@@H](OC)CN(C)C2=O | 1.5 | -1.7 | 44.5* | nt | -7.9
C[N+]1(C)CC2=Cc3ccccc3CC2C1 (centres undefined) | nt | -5.8 | -1.3 | -3.2 | -9.0
CCN1CCN(c2cc(C)c3cc(NC(=S)N4CCN(c5ccc(F)cc5)CC4)ccc3n2)CC1 | -4.7 | -29.4 | 6.3 | -7.0 | -7.3
SMILES | RAD54 inh | CASP6 VEID inh | MLL AF4-AF9 inh | N-glyco inh | RAD52 inh
Cc1ncc(CO)c(/C=N/NC(=O)c2cc(Br)ccc2O)c1O | nt | 4.8 | 28.3* | 2.4 | -38.6
CN1CCN(CCCNC(=O)C2CCN(c3nnc(-n4cccc4)s3)CC2)CC1 | 2.7 | nt | nt | -0.7 | nt
C/C=C/c1cnc2c(c1)C(=O)N([C@@H](C)CO)C[C@@H](C)[C@@H](CN(C)C(=O)NC1CCCC1)O2 | 5.8 | 0.7 | -0.9 | nt | 12.3
COc1ccc2c3c(n(C)c2c1)[C@@H](CO)N(C(=O)Nc1c(C)noc1C)CC31CCN(CC2CC2)CC1 | nt | 0.6 | 1.0 | nt | 6.1
Cc1ccc(-c2ccc3c(c2)O[C@@H](CN(C)C(=O)CN(C)C)[C@@H](C)CN([C@H](C)CO)S3(=O)=O)cc1 | 8.9 | -2.5 | 7.8 | nt | 58.2*
O=C(O)c1ccc(-n2cccc2/C=C2/SC(=O)N(CC(=O)N3CCCC3)C2=O)cc1 | 6.4 | 65.6* | -3.7 | 2.5 | -17.8
COC(=O)C1=C(C)Nc2nc(SCc3ccccc3)[nH]c(=O)c2C1c1cccs1 (centres undefined) | 5.3 | -0.7 | 48.7* | -0.8 | -10.7
O=C(C[C@@H]1CC[C@@H]2[C@H](COC[C@H](O)CN2S(=O)(=O)c2cccc(Cl)c2)O1)NC1CCCC1 | -5.9 | -3.2 | 7.8 | nt | 19.5
Nc1ccc(Nc2ccc([N+](=O)[O-])cc2[N+](=O)[O-])cc1 | nt | 3.1 | 26.6* | -1.7 | -1.6
O=C(CSc1ccsc1[N+](=O)[O-])NCc1ccco1 | nt | 46.3* | 5.0 | 1.9 | -21.5
CCCC(=O)Nc1ccc2c(c1)C(=O)N(C)[C@@H]1CC[C@@H](CC(=O)NCCc3ccncc3)O[C@@H]1CO2 | 0.5 | 2.6 | -0.9 | nt | 0.8
CN(C)C(=O)C[C@H]1CC[C@@H]2[C@H](COC[C@@H](O)CN2C(=O)C2CC2)O1 | 3.9 | -0.5 | -1.2 | nt | -13.5
CCOc1cc(C(=O)Nc2ccc(N3CCOCC3)cc2)cc(Br)c1OC | -4.3 | nt | -0.3 | 31.7* | -5.7
CC1=C/C(=C\c2ccc(Br)o2)C(=O)O1 | nt | 83.1* | -5.2 | 3.8 | -16.1
C[C@H]1CCCCO[C@H](CN(C)C(=O)C2CCCCC2)[C@@H](C)CN([C@@H](C)CO)C(=O)c2cc(NC(=O)Nc3ccc(F)cc3)ccc2O1 | 3.8 | 1.7 | 5.8 | nt | 4.2
COc1cccc(NC(=O)Nc2ccc3c(c2)C(=O)N(C)C[C@@H](OC)[C@@H](C)CN(C)[C@H](C)CO3)c1 | 13.6 | 2.6 | 0.3 | nt | 95.0*

Assay outcomes from PubChem BioAssay.
